# NPR2 activator = GC-B (human) receptor activation. activation, % at 10 µM. HEK293-GC-B cells, CNP EC30, cGMP TR-FRET; 0% at EC30 CNP, 100% saturating CNP. P20594. 370,000 compounds, 0.11% hits;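 active means activation at 10 µM reaching about 35% in either raw or pattern-adjusted values, limit read from the data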
# APOBEC3G inh = APOBEC3G (human) deaminase inhibition. Q9HC16. recombinant A3G, ssDNA deamination FAM/TAMRA fluorescence. inhibition, % at 20 µM. 330,000 compounds, 0.28% hits;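 active means inhibition of at least 40% at 20 µM, with no more than 30% in the related APOBEC3A deaminase screen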;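 further: plate controls were DMSO wells with A3G for no effect and wells lacking A3G enzyme for full effect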
# GC-A act = GC-A (human) enzyme activation; activation, % at 10 µM; 370,000 compounds, 0.14% hits; P16066; HEK293 GC-A cells, cGMP TR-FRET, EC30 ANP; 0% at EC30 ANP, 100% saturating ANP; in the data active means activation above about 40%
# Target sequence (P16066 whole entry, looked up): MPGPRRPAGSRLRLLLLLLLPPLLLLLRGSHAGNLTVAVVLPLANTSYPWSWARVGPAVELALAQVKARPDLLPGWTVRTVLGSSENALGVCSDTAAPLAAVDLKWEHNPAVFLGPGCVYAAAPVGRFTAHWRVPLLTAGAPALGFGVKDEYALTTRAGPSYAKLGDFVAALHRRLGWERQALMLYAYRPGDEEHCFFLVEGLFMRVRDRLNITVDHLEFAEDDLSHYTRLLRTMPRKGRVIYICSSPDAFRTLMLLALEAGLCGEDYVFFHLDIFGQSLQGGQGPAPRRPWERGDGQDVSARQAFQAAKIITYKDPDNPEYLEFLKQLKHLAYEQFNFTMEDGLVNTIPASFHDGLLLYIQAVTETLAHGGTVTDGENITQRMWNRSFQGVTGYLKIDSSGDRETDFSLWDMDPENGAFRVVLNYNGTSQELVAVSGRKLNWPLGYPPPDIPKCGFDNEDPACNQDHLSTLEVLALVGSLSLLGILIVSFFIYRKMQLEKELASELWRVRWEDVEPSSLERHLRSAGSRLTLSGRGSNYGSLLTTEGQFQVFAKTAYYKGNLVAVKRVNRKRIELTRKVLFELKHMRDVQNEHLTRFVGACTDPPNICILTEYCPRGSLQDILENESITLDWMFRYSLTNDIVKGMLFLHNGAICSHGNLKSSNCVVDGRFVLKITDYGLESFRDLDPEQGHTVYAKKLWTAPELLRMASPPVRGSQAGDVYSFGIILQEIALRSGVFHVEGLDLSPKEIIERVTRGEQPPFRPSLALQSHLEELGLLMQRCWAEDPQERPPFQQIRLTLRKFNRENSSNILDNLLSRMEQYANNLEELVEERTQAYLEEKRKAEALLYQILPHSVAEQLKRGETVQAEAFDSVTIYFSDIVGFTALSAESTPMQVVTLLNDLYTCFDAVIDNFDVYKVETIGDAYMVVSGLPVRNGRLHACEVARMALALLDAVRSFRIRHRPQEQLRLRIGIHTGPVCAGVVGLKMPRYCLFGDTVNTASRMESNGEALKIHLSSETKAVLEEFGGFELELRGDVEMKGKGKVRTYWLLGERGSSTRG
# FAS TE block = inhibitors of human fatty acid synthase thioesterase domain; P49327; recombinant FAS-TE, OMFH fluorogenic substrate, fluorescence endpoint; inhibition, % at 15 µM; 360,000 compounds, 0.67% hits;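 active means compounds whose normalised, plate-corrected inhibition of enzyme fluorescence in the single-dose primary screen is 50% or more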;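 further: 0% = DMSO with enzyme and 100% = substrate without enzyme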
# APOBEC3A inh = human APOBEC3A DNA deaminase inhibition | 330,000 compounds, 0.41% hits | inhibition, % at 20 µM | P31941 | AID 493011 | recombinant A3A, FAM/TAMRA ssDNA deamination fluorescence;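 active means at least 40% inhibition at 20 µM here, with at most 30% in a related deaminase screen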;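 further: plate controls were A3A with DMSO for no effect and wells lacking A3A enzyme for full effect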
# FAS-TE inh conf = FAS thioesterase (human) inhibition, confirmation | shares compounds with FAS TE block | inhibition, % at 15 µM | 2,300 compounds, 45% hits | recombinant FAS-TE, OMFH fluorogenic substrate, fluorescence;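 active means compounds inhibiting the enzyme by at least 50% at 15 µM in any one of the replicates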;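 further: 0% = enzyme with DMSO only and 100% = wells lacking enzyme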
# * = called active by the depositor; / = no result given. This is a sample that favours compounds with a hit; in the whole collection about 1.4% have one here.
SMILES,NPR2 activator,APOBEC3G inh,GC-A act,FAS TE block,APOBEC3A inh,FAS-TE inh conf
COc1ccccc1CNC1CCC12CCC(c1ccccc1)CC2 (stereo not drawn),-14,/,-16,/,/,/
COc1ccccc1NC(=O)CN1C(=O)COc2ccc(S(=O)(=O)N3CCC(C)CC3)cc21,-6,-3,-3,16,1,/
O=C1[C@H]2[C@@H](c3ccc(F)cc3)N3C(=O)N(c4ccccc4)C(=O)[C@@]3(Cc3ccccc3)[C@H]2C(=O)N1C1CCCCC1,10,7,-9,59*,3,36*
CCCC(=O)n1nc(-c2ccc(OC)cc2)nc1N,-1,-3,2,-2,7,/
CCN1C(=O)[C@H]2[C@@H](c3ccc(C)cc3)N3C(=O)N(c4ccc(C)cc4)C(=O)[C@@]3(Cc3ccc(Cl)cc3)[C@H]2C1=O,5,-13,2,60*,-7,20
CCN(C[C@H]1[C@@H](c2ccc(C3=CCCC3)cc2)[C@H](CO)N1Cc1ccccn1)S(=O)(=O)c1ccccc1[N+](=O)[O-],-3,/,-1,/,/,/
O=C(NCc1ccc(Cl)cc1)OCCN1C(=O)CCC12CCC(c1ccccc1)CC2 (stereo not drawn),-21,/,-20,/,/,/
CC1(C)CC(=O)C=C(c2ccc(COC(=O)Cc3ccccc3)cc2)C1=O,8,/,3,73*,/,19
COc1cc(NC(=S)N2CCC(C(O)(c3ccccc3)c3ccccc3)CC2)cc(OC)c1,-4,-9,-10,53*,1,32
OCCCn1c(CCNc2nc(-c3ccc(Cl)cc3)cs2)nc2cc(C(F)(F)F)ccc21,-13,-5,-7,20,-5,/
COc1ccccc1N/C(=N/S(=O)(=O)c1ccc(Cl)cc1)c1ccccc1,-15,-3,-16,9,4,/
COC(=O)[C@]12C[C@H](CC(=O)NCCCN3CCCC3=O)C(=O)N(Cc3ccco3)C1=C[C@H](C(C)C)O[C@@H]2C1CC1,-1,/,-2,/,/,/
CN1CCN(C(=S)NC(=O)c2ccc(S(=O)(=O)N3CCOCC3)cc2)CC1,-3,7,3,-4,0,/
COc1ccc(Cn2cc(CN3[C@H](C)COc4cc(Br)ccc4S3(=O)=O)nn2)cc1,-1,/,-1,/,/,/
O=C(Nc1ccc(OC(F)(F)F)cc1)Nc1cccc([N+](=O)[O-])c1,-1,1,9,73*,3,49*
CCCCN1CCN(C2=NC(=O)N(c3ccc(Br)cc3)C(=O)C2)CC1,2,/,2,/,/,/
O=S(=O)(/N=C(\Sc1ccccc1)c1ccccc1)c1ccc(Cl)cc1,3,21,5,66*,2,41
CCCCN(C=O)c1c(CC)nc2c(OCc3ccc(Cl)cc3Cl)cccn12,5,/,-11,55*,/,61*
O=C(COC(=O)c1cc([N+](=O)[O-])ccc1N1CCOCC1)c1ccccc1,5,1,5,63*,4,71*
COc1cccc(/C=C2\CC3(OC(=O)c4ccc(F)cc4)CCCN2C3)c1 (stereo not drawn),-4,/,-6,/,/,/
O=C(Nc1ccc2c(c1)OCCO2)C(c1ccnc2ccccc12)N1CCN(c2ccc(C(F)(F)F)cn2)CC1 (stereo not drawn),1,/,-1,92*,/,33
Cc1cc(-c2ccccc2)nc(N/N=C/c2ccccc2)n1,-1,-6,3,10,1,/
CC(C)C[C@@H]1COc2cccc(N3CCCC3)c2S(=O)(=O)N1,-2,/,-3,/,/,/
O=C(COc1ccc([N+](=O)[O-])cc1)Nc1ccc2c(c1)OCO2,-3,-5,-1,59*,-2,41
O=C(COC(=O)c1ccccc1C(=O)c1ccc(Cl)c([N+](=O)[O-])c1)NC1CCCCCC1,1,-1,-9,28,1,/
SMILES,NPR2 activator,APOBEC3G inh,GC-A act,FAS TE block,APOBEC3A inh,FAS-TE inh conf
N#Cc1ccc(NC(=O)OC2CC3CC2[C@H]2CCCCN2C3)cc1 (stereo partly drawn),0,/,3,/,/,/
COc1cc(C2Nc3ccccc3C(=O)N2c2ccccc2OC)ccc1O (stereo not drawn),1,-3,-3,-5,-1,/
N#CC1CCN(C(=O)c2ccc3c(Cl)c4c(nc3c2)CCCC4)CC1,2,-8,8,78*,-3,86*
CC(C)CN1C(=O)C[C@]2(C(=O)N(C)c3ccc(NS(=O)(=O)C4CCCCC4)cc32)C1c1ccccc1 (stereo partly drawn),-4,/,0,/,/,/
CN1C(=O)C[C@@](C#N)(C(=O)NCCc2ccccc2)[C@H]1c1ccccc1,-1,/,1,/,/,/
O=C(NCCc1ccccc1Cl)[C@@H]1CCCN1C(=O)[C@H](Cc1cccnc1)NC(=O)N1CCOCC1,4,/,1,/,/,/
CC(C)(C)c1ccc(OC(=O)Nc2ccc(O)c(C(=O)O)c2)cc1,3,1,-4,50*,2,63*
Cc1cc2c(nc1C)CCCN2S(=O)(=O)c1ccc(C(F)(F)F)cc1,0,/,-1,/,/,/
O=C1c2ccc(Cl)cc2S(=O)(=O)c2cccc(C(=O)N3CCC(Cc4ccccc4)CC3)c21,6,-1,4,84*,2,27
Cc1cccc(Nc2nnc(-c3ccc(N4CCOCC4)c([N+](=O)[O-])c3)c3ccccc23)c1,48*,0,32,82*,-4,23
O=S(=O)(c1ccc(-c2csc(-c3cccnc3)n2)cc1)N1CCCCC1,4,-9,3,77*,-3,83*
Cc1ccc(O)c(NC(=O)c2cc([N+](=O)[O-])ccc2Cl)c1,-1,-11,1,54*,-7,60*
Cc1ccc(C(C(=O)NC2CCCCC2)N(C(=O)CCCC(=O)Nc2ccccn2)c2ccc3c(c2)OCCO3)cc1 (stereo not drawn),4,-4,2,52*,1,45
CC(=O)c1c(C)oc2ccc(N(C(=O)C3CCCCC3)S(=O)(=O)c3cc([N+](=O)[O-])ccc3C)cc12,5,0,-2,80*,4,10
O=[N+]([O-])c1ccc(N2CCN(S(=O)(=O)c3ccc(Cl)c(Cl)c3)CC2)cc1NCCN1CCOCC1,-9,-5,-5,71*,11,10
O=c1c2ccccc2sn1-c1ccc(Cl)cc1,11,/,6,-17,/,/
O=c1c2c3c(sc2nc(NCCO)n1Cc1ccco1)CCCCC3,1,-6,2,14,-3,/
Cc1coc2c1C(=O)C(=O)c1c-2ccc2c1CCCC2(C)C,-5,27,-2,58*,16,22
